Measured values: PubChem BioAssay (NCATS)
Values joined by “and” are separate entries in the source; they are usually repeats but may differ in a detail not shown here. Identical values can stand only once. Records with an inconclusive call do not appear. A call without a number means that no potency is given here. Active and inactive are the calls of the source. Calls come from the whole dose curve; as a rule, active = well fitted curve in the direction sought with a large enough effect; inconclusive = small, poorly fitted or top-dose-only effect, or another doubt; inactive = no such curve, though single readings can be large or run the other way.

Target: Hexokinase-4 (Homo sapiens) + Glucokinase regulatory protein (Homo sapiens) (UniProt P35557+Q14397)
Assay: qHTS assay for inhibitors of recombinant human GCK-GKRP interaction: HTRF assay (AID 743207)
Settings: recombinant GCK-GKRP HTRF binding, 60 min, with sorbitol-6-phosphate; series mostly up to 57.5 µM
How it was run: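 GST-GCK and FLAG-GKRP (5 nM each) were combined with 2 uM S6P in pH 7.1 Hepes/MgCl2/KCl/DTT buffer, then compound and anti-FLAG XL665/anti-GST K antibodies were added. After 60 min at room temperature, HTRF 665/615 nm emission was read.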

Hexokinase-4 (Homo sapiens) + Glucokinase regulatory protein (Homo sapiens), sequence (P35557 whole entry, looked up): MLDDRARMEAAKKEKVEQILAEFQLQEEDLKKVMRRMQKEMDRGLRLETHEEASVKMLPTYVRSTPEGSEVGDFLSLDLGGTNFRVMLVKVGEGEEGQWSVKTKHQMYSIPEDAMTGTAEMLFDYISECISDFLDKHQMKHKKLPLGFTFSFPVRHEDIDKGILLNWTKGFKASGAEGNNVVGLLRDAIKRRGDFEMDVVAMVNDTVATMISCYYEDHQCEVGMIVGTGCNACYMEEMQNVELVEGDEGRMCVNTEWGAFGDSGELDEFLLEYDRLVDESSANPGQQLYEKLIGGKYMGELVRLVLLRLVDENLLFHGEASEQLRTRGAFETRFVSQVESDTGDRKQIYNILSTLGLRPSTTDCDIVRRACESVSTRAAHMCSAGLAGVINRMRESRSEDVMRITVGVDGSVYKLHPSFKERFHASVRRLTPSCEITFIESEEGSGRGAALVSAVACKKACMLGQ
Hexokinase-4 (Homo sapiens) + Glucokinase regulatory protein (Homo sapiens), sequence (Q14397 whole entry, looked up): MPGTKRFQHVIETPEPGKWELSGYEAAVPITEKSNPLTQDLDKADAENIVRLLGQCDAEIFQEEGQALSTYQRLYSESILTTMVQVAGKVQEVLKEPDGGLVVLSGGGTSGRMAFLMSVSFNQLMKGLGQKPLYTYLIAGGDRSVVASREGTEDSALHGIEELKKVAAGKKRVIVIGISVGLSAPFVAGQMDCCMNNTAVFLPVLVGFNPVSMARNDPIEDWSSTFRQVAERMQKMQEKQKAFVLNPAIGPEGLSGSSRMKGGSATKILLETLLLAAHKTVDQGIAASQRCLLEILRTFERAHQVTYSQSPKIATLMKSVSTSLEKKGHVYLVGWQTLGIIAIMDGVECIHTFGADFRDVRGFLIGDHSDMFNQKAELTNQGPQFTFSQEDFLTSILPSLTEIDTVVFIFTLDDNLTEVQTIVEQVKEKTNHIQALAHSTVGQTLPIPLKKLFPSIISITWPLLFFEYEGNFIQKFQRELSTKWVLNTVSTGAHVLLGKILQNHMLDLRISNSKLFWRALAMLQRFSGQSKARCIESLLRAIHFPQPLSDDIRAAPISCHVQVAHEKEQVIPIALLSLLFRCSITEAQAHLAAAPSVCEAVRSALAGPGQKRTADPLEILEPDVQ

| SMILES | outcome |
| --- | --- |
| CC(C)(C(=O)O)c1ccc(C(O)CCCN2CCC(C(O)(c3ccccc3)c3ccccc3)CC2)cc1 (stereo unspecified) | inactive |
| CC1=C(CC(=O)O)c2cc(F)ccc2/C1=C\c1ccc(S(C)(=O)=O)cc1 | inactive |
| C#CCN(C)Cc1ccccc1 | inactive |
| CC1=C(CC(=O)O)c2cc(F)ccc2/C1=C\c1ccc(S(C)=O)cc1 (stereo unspecified) | inactive |
| CCN(CC)CCOC(=O)C1(C2CCCCC2)CCCCC1 | inactive |
| CCN(CC)C(C)CN1c2ccccc2Sc2ccccc21 (stereo unspecified) | inactive |
| C=Cc1c(C)c2cc3[nH]c(cc4nc(cc5nc(cc1[nH]2)C(C)=C5CCC(=O)O)C(CCC(=O)O)=C4C)c(C)c3C=C | inactive |
| OCCN1CCN(CCCN2c3ccccc3Sc3ccc(Cl)cc32)CC1 | inactive |
| CNCC(O)c1ccc(O)c(O)c1 (stereo unspecified) | inactive |
| Nc1cc(=O)[nH]c(N)n1 | inactive |
| CC[C@H]1CN2CCc3cc(OC)c(OC)cc3[C@@H]2C[C@@H]1C[C@H]1NCCc2cc(OC)c(OC)cc21 | inactive |
| CCCn1cnc2c1c(=O)n(CCCCC(C)=O)c(=O)n2C | inactive |
| CN1CCN(C2Cc3ccccc3Sc3ccc(Cl)cc32)CC1 (stereo unspecified) | inactive |
| CCCCCCCCCCCCCCCC(=O)NCCO | inactive |
| CC(C)(C)[C@]1(O)CCN2C[C@H]3c4ccccc4CCc4cccc(c43)[C@@H]2C1 | inactive |
| CC(C)C(=O)c1c(C(C)C)nn2ccccc12 | inactive |
| CNCCC(Oc1ccc(C(F)(F)F)cc1)c1ccccc1 (stereo unspecified) | inactive |

| SMILES | outcome |
| --- | --- |
| Cc1cc(N)c2ccccc2[n+]1CCCCCCCCCC[n+]1c(C)cc(N)c2ccccc21 | inactive |
| C[C@](N)(Cc1ccc(O)cc1)C(=O)O | inactive |
| CCN(CC)CCNC(=O)c1cc(Cl)c(N)cc1OC | inactive |
| CC(=O)OCC(=O)[C@@]1(O)CC[C@H]2[C@@H]3CCC4=CC(=O)CC[C@]4(C)[C@H]3C(=O)C[C@@]21C | inactive |
| CCN(CC)CCCC(C)Nc1c2ccc(Cl)cc2nc2ccc(OC)cc12 (stereo unspecified) | inactive |
| CC(C(O)c1ccc(O)cc1)N1CCC(Cc2ccccc2)CC1 (stereo unspecified) | inactive |
| COCCOC(=O)C1=C(C)NC(C)=C(C(=O)OC/C=C/c2ccccc2)C1c1cccc([N+](=O)[O-])c1 (stereo unspecified) | inactive |
| CSc1ccc2c(c1)N(CCC1CCCCN1C)c1ccccc1S2 (stereo unspecified) | inactive |
| NC1CCN(c2cccc(Cl)n2)CC1 | inactive |
| CC(C)(C)c1onc(OCP(=O)(O)O)c1CC(N)C(=O)O (stereo unspecified) | inactive |
| NC(N)=NCCC[C@H](N)C(=O)O | inactive |
| CNCCCC1c2ccccc2C=Cc2ccccc21 | inactive |
| N=c1c[n+](N2CCOCC2)[n-]o1 | inactive |
| CC(CN(C)C)CN1c2ccccc2CCc2ccccc21 (stereo unspecified) | inactive |
| CC1=C(/C=C/C(C)=C/C=C/C(C)=C/C(=O)O)C(C)(C)CCC1 | inactive |
| CC(C)NC[C@H](O)c1ccc(O)c(O)c1 | inactive |

Tested on: not listed separately
Assay: qHTS Assay for Identifying Gametocytocidal Compounds (AID 743244); note: potency is the fitted concentration of half-maximal effect;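 for max response: actives lower the fluorescent signal which means gametocytes are killed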
Settings: P. falciparum 3D7 stage III-V gametocytes, alamarBlue, 72 h; max response: hits give low values
How it was run: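 Stage III-V P. falciparum 3D7 gametocytes, 20,000 per well, were exposed to compounds for 72 h at 37C, 5% CO2. AlamarBlue was then added for 24 h and viability was read as fluorescence at Ex 525/Em 598 nm.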

| SMILES | max response | Potency |
| --- | --- | --- |
| CC(C)(C(=O)O)c1ccc(C(O)CCCN2CCC(C(O)(c3ccccc3)c3ccccc3)CC2)cc1 (stereo unspecified) | -3.24% (inactive) and 8.77% (inactive) | – |
| C#CCN(C)Cc1ccccc1 | 14.1% (inactive) and 13.7% (inactive) | – |
| CC1=C(CC(=O)O)c2cc(F)ccc2/C1=C\c1ccc(S(C)=O)cc1 (stereo unspecified) | -9.81% (inactive) and 32% (inactive) | – |
| CCN(CC)CCOC(=O)C1(C2CCCCC2)CCCCC1 | 0.472% (inactive) and 32.4% (inactive) | – |
| CCN(CC)C(C)CN1c2ccccc2Sc2ccccc21 (stereo unspecified) | 2.08% (inactive) and 2.32% (inactive) | – |
| Nc1cc(=O)[nH]c(N)n1 | -11.1% (inactive) and 4.42% (inactive) | – |
| CCCn1cnc2c1c(=O)n(CCCCC(C)=O)c(=O)n2C | -8.62% (inactive) and 26.7% (inactive) | – |
| CCCCCCCCCCCCCCCC(=O)NCCO | -1.98% (inactive) and 26.2% (inactive) | – |
| CC(C)(C)[C@]1(O)CCN2C[C@H]3c4ccccc4CCc4cccc(c43)[C@@H]2C1 | 13.6% (inactive) and 4.8% (inactive) | – |
| CCOC(=O)c1ccc(O)cc1 | 10.3% (inactive) | – |
| CC(C)C(=O)c1c(C(C)C)nn2ccccc12 | -11.3% (inactive) and 12.6% (inactive) | – |
| Cc1cc(N)c2ccccc2[n+]1CCCCCCCCCC[n+]1c(C)cc(N)c2ccccc21 | – | 3.98 µM (active) |
| CC(=O)OCC(=O)[C@@]1(O)CC[C@H]2[C@@H]3CCC4=CC(=O)CC[C@]4(C)[C@H]3C(=O)C[C@@]21C | -5.84% (inactive) | – |
| CCN(CC)CCCC(C)Nc1c2ccc(Cl)cc2nc2ccc(OC)cc12 (stereo unspecified) | – | 3.16 µM (active) and 1 µM (active) |
| CC(C(O)c1ccc(O)cc1)N1CCC(Cc2ccccc2)CC1 (stereo unspecified) | – | 2.82 µM (active) |
| COCCOC(=O)C1=C(C)NC(C)=C(C(=O)OC/C=C/c2ccccc2)C1c1cccc([N+](=O)[O-])c1 (stereo unspecified) | 2.31% (inactive) and 20.4% (inactive) | – |
| CSc1ccc2c(c1)N(CCC1CCCCN1C)c1ccccc1S2 (stereo unspecified) | – | 2.51 µM (active) |
| NC1CCN(c2cccc(Cl)n2)CC1 | 1.41% (inactive) and 17.3% (inactive) | – |
| CC(C)(C)c1onc(OCP(=O)(O)O)c1CC(N)C(=O)O (stereo unspecified) | 18.1% (inactive) | – |
| NC(N)=NCCC[C@H](N)C(=O)O | -1.84% (inactive) and -1.95% (inactive) | – |
| N=c1c[n+](N2CCOCC2)[n-]o1 | 8.18% (inactive) | – |
| CC1=C(/C=C/C(C)=C/C=C/C(C)=C/C(=O)O)C(C)(C)CCC1 | 12.7% (inactive) and 23.7% (inactive) | – |
| CC(C)NC[C@H](O)c1ccc(O)c(O)c1 | -9.19% (inactive) and 21.1% (inactive) | – |
